Here are results for 57 compounds from PubChem BioAssay AID588497 (NMMLSC, 2011).

Structures are written as SMILES. Out of some 360,000 compounds screened, about 780 (0.22%) were called active. About 4% were inconclusive and are not listed. This is one part of a sample in which actives are shown more often than they occur. Unmarked numbers belong to inactive results. No stated cut-off is given here; in the data, active means inhibition above about 35% (passing the limit was not always enough); inconclusive means no clear call, values can overlap the other calls.

The subject of this test is Botulinum neurotoxin type F light chain protease (Clostridium botulinum). Description: BoNT/F light chain protease inhibitors, primary screen, biochemical, flow cytometry, MLPCN library (AID 588497). Further: plate controls were buffer without enzyme for full effect and enzyme alone for no effect. As to conditions: Multiplex microsphere protease cleavage assay, at 10 µM, active compounds read high. In general terms: Flow cytometry measures light scatter and fluorescence of single cells or particles in a stream.
A word on the inhibition: it is the drop in the measured response relative to a control, in per cent. As to `CCCn1nnc2sc3c(c2c1=O)CCC(C)C3` (configuration not stated), the inhibition was -1.8%.
Turning to `O=C(Nc1nnc([C@H]2C[C@H](O)[C@@H](CO)O2)s1)c1cccc(Cl)c1`, the inhibition is 2.2%.
With `CNS(=O)(=O)c1cccc(C(=O)NC2CCCc3ccccc32)c1` (configuration not stated), the inhibition was 2.8%.
For `CCN(CC)C(=O)CN(c1cccc(OC)c1)S(=O)(=O)c1ccc(C)cc1`, the inhibition was -9.7%.
Regarding `COc1ccccc1-n1cn[nH]c1=S`, the inhibition is 0.3%.
Then `CC(=O)c1ccc(-c2cnc3c(NC=O)cc(-c4cccc(NS(C)(=O)=O)c4)cn23)cc1`, with 3%; and `CCOc1nnc(C)c2c(C)n(-c3cccc(Cl)c3)nc12`, with 46.5% (active); and `CCCc1c(-c2ccccc2F)ncn1Cc1ccccc1OC`, with -10.4%.
As to `COc1cccc(CNc2nc(NCc3ccccc3OC)nc3ccsc23)c1`, the inhibition is -10.7%.
For the compound `CC(=O)Nc1cncc(-c2ccccc2CO)n1`, the inhibition is -2.7%.
On to `CC1=C(C(=O)N(C(C)C)C(C)C)CC(CC(=O)NCCCCc2ccccc2)C(=O)N1CCC1=CCCCC1` (configuration not stated), for which the inhibition was -9.4%.
`O=C(NCCN1CCOCC1)c1ccccc1N1C(=O)[C@@H]2Cc3c([nH]c4ccccc34)C(c3cccc(Cl)c3)N2C1=O` (some centres not stated): the inhibition is -6.1%.
In the case of `COC(=O)[C@]12CCCCC=C1N(CCC1=CCCCC1)C(=O)[C@H](CC(=O)NCC1CCCCC1)C2`, the inhibition was 5.5%.
In the case of `Cc1ccc(C(NC(=O)C2CCN(CCOc3ccc(Cl)cc3Cl)CC2)c2ccccn2)cc1` (configuration not stated), the inhibition is 4.2%.
On to `CC(C)(C)CC(=O)Nc1nc(C(N)Cc2ccc(C(F)(F)F)cc2)cs1` (configuration not stated), for which the inhibition is -15.5%.
Take `CCOc1ccc(CCN2C(=S)N([C@@H](CC(C)C)CN3CCC[C@@H]3CN3C(=S)NC[C@@H]3Cc3ccc(O)cc3)C[C@@H]2CC(C)C)cc1`: the inhibition is -7.7%.
For the compound `Oc1ccccc1N1CCN(C(=S)NCc2ccccc2)CC1`, the inhibition was -13.6%.
For `Cn1c(=O)c2c(nc(NCc3ccccc3)n2CC(N)=O)n(C)c1=O`, the inhibition is -8.9%.
Regarding `COc1ccc(-c2cc(NC(C)=O)c3ncc(-c4cc(OC)c(OC)c(OC)c4)n3c2)cn1`, the inhibition was 2.1%.
In the case of `CCOc1ccc(CNC(=O)C2CCCN(c3nnc(C)c4c(C)n(-c5ccccc5)nc34)C2)cc1` (configuration not stated), the inhibition is 10.7%.
As to `CC(=O)Nc1cc(-c2cccc(CO)c2)cn2c(-c3cccc(C(F)(F)F)c3)cnc12`, the inhibition was 0.9%.
As to `COc1ccc(CCN(Cc2cc3cccc(C)c3[nH]c2=O)C(=O)N2CCCC2)cc1OC`, the inhibition is -19.1%.
As to `NCCCNC(=S)NCCCN(Cc1ccc(Cl)cc1)c1ccc(Br)cn1`, the inhibition is -47.9%.
In the case of `CC(C)C[C@H]1CNC(=S)N1C[C@H]1CCCN1C[C@H](Cc1ccc(O)cc1)N1C[C@H](Cc2ccc(O)cc2)N(CC2CCCCC2)C1=S`, the inhibition is -11%.
As to `COc1ccc(Cl)cc1-c1cc(C(=O)Nc2cc(OC)c(OC)c(OC)c2)[nH]n1`, the inhibition is -0.6%.
With `COc1ccc(CC(N)c2csc(NC(=O)Cc3ccccc3)n2)cc1` (configuration not stated), the inhibition was -9.3%.
As for `CC(C)Cc1ccc(-c2cc3nc(NCc4cccc(Cl)c4)ccn3n2)cc1`, the inhibition is -1.6%.
In the case of `CCc1nc2c(OCc3ccc(C(F)(F)F)cc3)cccn2c1N(C)C(=O)CC(C)C` it was 0.4%.
Then `O=C1/C(=C/c2ccc(F)cc2)SC(=S)N1NS(=O)(=O)c1ccccc1`, with 0.7%; and `Cc1cc(C)n2nc(C(=O)N3CCN(Cc4ccc5c(c4)OCO5)CC3)nc2n1`, with -11.5%.
On to `CC(O)c1nc2c(c(=O)n(C)c(=O)n2C)n1C` (configuration not stated), for which the inhibition was 7.6%.
`CCOCCn1c(-c2ccccc2)nc2ccccc21`: the inhibition was 65.4% (active).
Consider `C[C@H]([C@@H](O)[C@@H](O)[C@@H](C)C(C)(C)C)[C@H]1CC[C@H]2C3CC[C@H]4C[C@H](OS(=O)(=O)O)[C@@H](OS(=O)(=O)O)C[C@]4(C)[C@H]3CC[C@]12C` (some centres not stated), for which the inhibition was 7.2%.
Turning to `CC(NCC(=O)Nc1cc(Cl)cc(Cl)c1)c1ccccc1` (configuration not stated), the inhibition was 2.2%.
As to `Cc1ccc2[nH]cc(CCNC(=O)C3CCCCC3)c2c1`, the inhibition is 50% (active).
As for `O=C(Nc1nnc(SCc2c(Cl)cccc2Cl)s1)C1CCCO1` (configuration not stated), the inhibition is -21.4%.
Regarding `O=C(CNC(=O)c1ccccc1F)c1ccc(Br)cc1`, the inhibition was -24.7%.
With `CC(=O)c1cccc(-c2cnc3c(NC=O)cc(-c4ccccc4Oc4ccccc4)cn23)c1`, the inhibition was -5.9%.
With `O=C(c1snnc1-c1ccccc1)N1CCOCC1`, the inhibition was -9%.
Regarding `O=C(CCC(=O)N1CCN(S(=O)(=O)c2ccccc2)CC1)NC1CCCc2ccccc21` (configuration not stated), the inhibition was 7.9%.
Then `COc1ccccc1CNC(=O)C1Cc2ccccc2C(=O)O1` (configuration not stated), with 40.9% (active); and `COc1ccccc1CNC(=O)C1CCN(S(C)(=O)=O)CC1`, with -1.3%.
For `CC1(C(=O)NCc2ccc(F)c(F)c2)Cc2c(-c3ccc4c(c3)OCO4)ccnc2O1` (configuration not stated), the inhibition was -7.8%.
Then `CN1CCN(CC#CCC2(O)c3ccccc3-c3ccccc32)CC1`, with -6.9%.
Then `CCc1c(C)nc(N2CCN(Cc3ccccc3)CC2)[nH]c1=O`, with 6.6%.
Take `c1ccc2c(c1)CCc1snnc1-2`: the inhibition was 40.3% (active).
Consider `CCCCCn1nnnc1-c1nc2cc3ccccc3cc2[nH]c1=O`, for which the inhibition was 4.1%.
With `CCc1nc2ccc(C(=O)NCc3ccc(OC)cc3)cn2c1N(CC)Cc1cccc(Br)c1`, the inhibition was -5.2%.
With `CCCCC[C@H](C)N1C[C@@H](COCc2ccccc2)Oc2cc(N3CC[C@@H](N(C)C)C3)ccc2S1(=O)=O`, the inhibition is -14%.
Then `Cc1cc(C(=O)NNC(=O)CCC2CCCCC2)c(C)o1`, with 0.3%; and `COc1ccc(-c2ccc(C(=O)NCCN3CCOCC3)c3occc23)c(C)c1`, with -4.4%; and `CN(C(=O)c1ccccn1)c1nnc(-c2ccccn2)s1`, with 40.4% (active).
With `CC1(C)CC(=O)C=C(N2CCOCC2)C1`, the inhibition was -0.6%.
For `COc1ccccc1-c1cnn2c(N3CCOCC3)cc(C)nc12`, the inhibition is 38.5% (active).
Regarding `O=S1(=O)N=C(N(CCO)/N=C/c2ccccc2F)c2ccccc21`, the inhibition is 74.7% (active).
In the case of `O=S(=O)(NC1CCCCC1N1CCCCC1)c1ccc(Cl)cc1` (configuration not stated) it was 24.7%.
Regarding `CCOCCn1c(C(C)C)nc2ccccc21`, the inhibition was 2.9%.
